Measured values reported in PubChem BioAssay (NCATS).
Several values for one entry are separate records, joined by “and”; a condition that tells them apart may be missing. Identical values can stand only once. Results filed as inconclusive are left out. Entries that show only a call come without a potency. Activity calls are given as the source filed them. Unless noted, the call rests on the fitted dose curve.

Experiments:
[1] = target: Peroxisome proliferator-activated receptor delta (Homo sapiens) (UniProt Q03181); test: qHTS assay for small molecule antagonists of peroxisome proliferator-activated receptor delta signaling (AID 588535; active means well fitted inhibition curve with a large enough effect in the signal ratio, with a control signal flat, not every such curve was filed as active; the % refers to the signal ratio)
Summary of the method: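 Inhibition of PPAR-delta response element-driven beta-lactamase expression is measured in HEK293T cells exposed to a compound titration series for 18 hrs at 37 C. Half-maximal inhibition comes from Hill equation fitting.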

[2] = target: Vitamin D3 receptor (Homo sapiens) (UniProt P11473); test: qHTS assay for small molecule antagonists of vitamin D receptor signaling (AID 588541);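 further: receptor activated by calcitriol during compound treatment; series mostly up to about 77 µM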
Summary of the method: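 VDR-UAS-bla HEK293T cells (2000/well, 2% charcoal-stripped FBS) were treated with titrated compounds plus 1-alpha,25-dihydroxyvitamin D3 (50 nM or 3 nM final) for 16 h at 37 C. CCF4 beta-lactamase fluorescence was read; Hill fits gave IC50.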

[3] = qHTS assay for small molecule activators of the nuclear factor-kappa B (NF-kB) signaling pathway (AID 651749; active means well fitted activation curve with a large enough effect in the signal ratio; the % refers to the signal ratio; further: series mostly up to about 77 µM); conditions: NF-kB-bla ME-180 cells, beta-lactamase FRET ratio, 16 h; activation: hits give high values
Summary of the method: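 Human ME-180 cervical cells with an NF-kB-bla construct; compounds added via 23 nL pin transfer, DMSO as vehicle; incubation 16 hr. Reporter activity measured by FRET disruption.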

[4] = target: Bile acid receptor (Homo sapiens) (UniProt Q96RI1); test: qHTS assay for small molecule antagonists of farnesoid X receptor signaling (AID 588526)
Summary of the method: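 Concentration-response titrations were fitted to the Hill equation for half-maximal inhibition and maximal response, with data normalised to 50 uM chenodeoxycholic acid and DMSO control wells. Cells: FXR-UAS-bla HEK293T, dialyzed FBS.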

[5] = qHTS assay for small molecule agonists of the antioxidant response element (ARE) signaling pathway (AID 651741; active means well fitted activation curve with a large enough effect in the signal ratio; the % refers to the signal ratio; further: potency means the concentration at half of the fitted maximal effect)
Summary of the method: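 Reporter: beta-lactamase under ARE, stably in HepG2. Exposure: 16 h, 37 C, compounds delivered in DMSO by pin tool after 5 h cell preincubation. Readout: FRET substrate fluorescence after 2 h at RT.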

[6] = target: Glucocorticoid receptor (Homo sapiens) (UniProt P04150); test: qHTS assay for small molecule agonists of glucocorticoid receptor signaling (AID 588532; active means well fitted curve in the direction sought with a large enough effect in the signal ratio, with a control signal flat; the % refers to the signal ratio); conditions: HeLa MMTV-bla, beta-lactamase ratio, agonist, 18 h; hits give high values; percent of dexamethasone control, DMSO zero
Summary of the method: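 Stimulation of a glucocorticoid response element-driven beta-lactamase gene was measured in HeLa cells. Responses were scaled between DMSO basal and 0.1 uM dexamethasone, then fitted for half-maximal stimulation.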

[7] = target: Glucocorticoid receptor (Homo sapiens) (UniProt P04150); test: qHTS assay for small molecule antagonists of glucocorticoid receptor signaling (AID 588533; active means well fitted inhibition curve with a large enough effect in the signal ratio, with a control signal flat, not every such curve was filed as active; the % refers to the signal ratio;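 further: cells stimulated with 2 nM dexamethasone as agonist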)
Summary of the method: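 Antagonist-mode qHTS: compound titrations added to GRE-bla HeLa cells, then dexamethasone 2 nM final; 18 h, 37 C. CCF4 FRET fluorescence normalized to dexamethasone and DMSO; IC50 from Hill fit.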

[8] = target: Androgen receptor (Homo sapiens) (UniProt P10275); test: qHTS assay for small molecule agonists of androgen receptor signaling (AID 588515; active means well fitted curve in the direction sought with a large enough effect in the signal ratio, with a control signal flat; the % refers to the signal ratio); conditions: AR-UAS-bla HEK293, beta-lactamase ratio, agonist 16 h; activation: hits give high values
Summary of the method: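 Stimulation of an AR-responsive β-lactamase reporter in GripTite HEK293 cells was measured after 16 h compound exposure at 37 °C, via CCF4 fluorescence after 2 h RT. EC50 from Hill fits, normalized to R1881 at 30 nM.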

[9] = target: Androgen receptor (Homo sapiens) (UniProt P10275); test: qHTS assay for small molecule antagonists of androgen receptor signaling (AID 588516; active means well fitted curve in the direction sought with a large enough effect in the signal ratio, with a control signal flat, not every such curve was filed as active; the % refers to the signal ratio)
Summary of the method: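 Compounds tested in titration against 10 nM R1881 in AR-responsive bla reporter HEK 293 cells; CCF4 fluorescence (460/530 nm) after 16 h exposure gave IC50 and efficacy.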

Sequence of Androgen receptor (Homo sapiens) (P10275 whole entry, looked up): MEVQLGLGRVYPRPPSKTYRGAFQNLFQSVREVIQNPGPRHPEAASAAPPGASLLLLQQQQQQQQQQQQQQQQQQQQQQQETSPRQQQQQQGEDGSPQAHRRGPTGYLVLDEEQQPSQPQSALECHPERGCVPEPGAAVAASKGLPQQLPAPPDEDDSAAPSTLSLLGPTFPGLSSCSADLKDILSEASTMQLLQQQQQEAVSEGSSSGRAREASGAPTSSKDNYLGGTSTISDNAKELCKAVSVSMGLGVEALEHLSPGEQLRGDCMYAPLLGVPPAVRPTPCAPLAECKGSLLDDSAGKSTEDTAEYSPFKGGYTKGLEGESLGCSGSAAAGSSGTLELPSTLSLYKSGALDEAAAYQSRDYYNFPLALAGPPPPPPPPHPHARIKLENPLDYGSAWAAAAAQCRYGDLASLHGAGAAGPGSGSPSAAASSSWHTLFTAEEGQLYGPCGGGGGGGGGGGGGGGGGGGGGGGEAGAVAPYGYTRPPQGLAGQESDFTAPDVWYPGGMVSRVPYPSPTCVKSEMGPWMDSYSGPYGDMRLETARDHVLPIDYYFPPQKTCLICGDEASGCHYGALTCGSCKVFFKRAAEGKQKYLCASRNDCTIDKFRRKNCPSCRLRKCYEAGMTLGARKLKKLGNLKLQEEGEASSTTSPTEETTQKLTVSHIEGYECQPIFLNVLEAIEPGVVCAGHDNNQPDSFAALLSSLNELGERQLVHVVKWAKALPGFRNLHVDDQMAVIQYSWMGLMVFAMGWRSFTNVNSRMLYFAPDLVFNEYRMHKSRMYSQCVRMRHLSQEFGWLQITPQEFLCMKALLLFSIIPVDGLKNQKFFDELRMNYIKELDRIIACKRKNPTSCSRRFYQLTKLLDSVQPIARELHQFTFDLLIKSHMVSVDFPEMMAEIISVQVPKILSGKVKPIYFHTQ
Sequence of Peroxisome proliferator-activated receptor delta (Homo sapiens) (Q03181 whole entry, looked up): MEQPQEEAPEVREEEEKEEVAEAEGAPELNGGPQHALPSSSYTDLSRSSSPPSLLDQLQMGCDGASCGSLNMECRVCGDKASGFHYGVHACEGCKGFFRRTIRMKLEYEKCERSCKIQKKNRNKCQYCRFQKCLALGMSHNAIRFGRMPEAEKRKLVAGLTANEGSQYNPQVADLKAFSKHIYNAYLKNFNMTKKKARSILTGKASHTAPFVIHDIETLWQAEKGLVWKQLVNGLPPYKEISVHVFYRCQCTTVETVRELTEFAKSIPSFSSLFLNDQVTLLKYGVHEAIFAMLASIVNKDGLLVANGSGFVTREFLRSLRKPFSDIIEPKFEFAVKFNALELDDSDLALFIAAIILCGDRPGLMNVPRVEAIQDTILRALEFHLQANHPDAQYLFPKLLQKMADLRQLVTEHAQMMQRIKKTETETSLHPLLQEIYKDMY
Sequence of Vitamin D3 receptor (Homo sapiens) (P11473 whole entry, looked up): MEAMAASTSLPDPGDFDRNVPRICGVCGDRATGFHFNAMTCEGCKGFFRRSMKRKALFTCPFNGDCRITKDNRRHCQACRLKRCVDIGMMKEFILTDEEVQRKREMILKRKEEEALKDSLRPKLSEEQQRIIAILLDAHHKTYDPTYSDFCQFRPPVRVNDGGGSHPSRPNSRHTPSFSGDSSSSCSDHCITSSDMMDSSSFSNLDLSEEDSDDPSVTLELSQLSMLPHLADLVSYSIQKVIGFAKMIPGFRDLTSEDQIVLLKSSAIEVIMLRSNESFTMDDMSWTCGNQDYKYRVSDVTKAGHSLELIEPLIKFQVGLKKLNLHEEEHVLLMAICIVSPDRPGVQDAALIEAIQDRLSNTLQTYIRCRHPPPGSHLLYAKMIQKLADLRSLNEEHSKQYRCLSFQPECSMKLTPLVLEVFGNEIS
Sequence of Bile acid receptor (Homo sapiens) (Q96RI1 whole entry, looked up): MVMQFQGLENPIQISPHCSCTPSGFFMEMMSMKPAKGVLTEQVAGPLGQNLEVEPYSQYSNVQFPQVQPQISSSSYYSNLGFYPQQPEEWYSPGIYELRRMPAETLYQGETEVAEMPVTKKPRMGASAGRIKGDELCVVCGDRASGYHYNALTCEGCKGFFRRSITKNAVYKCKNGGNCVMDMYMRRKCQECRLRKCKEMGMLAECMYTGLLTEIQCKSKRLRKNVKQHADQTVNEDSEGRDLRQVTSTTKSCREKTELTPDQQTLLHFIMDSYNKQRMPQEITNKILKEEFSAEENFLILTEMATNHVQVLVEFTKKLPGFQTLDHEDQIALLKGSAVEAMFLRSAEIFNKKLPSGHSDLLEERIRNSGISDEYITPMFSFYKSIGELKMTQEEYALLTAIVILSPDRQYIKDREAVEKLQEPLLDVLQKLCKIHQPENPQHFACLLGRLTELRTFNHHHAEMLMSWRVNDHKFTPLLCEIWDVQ
Sequence of Glucocorticoid receptor (Homo sapiens) (P04150 whole entry, looked up): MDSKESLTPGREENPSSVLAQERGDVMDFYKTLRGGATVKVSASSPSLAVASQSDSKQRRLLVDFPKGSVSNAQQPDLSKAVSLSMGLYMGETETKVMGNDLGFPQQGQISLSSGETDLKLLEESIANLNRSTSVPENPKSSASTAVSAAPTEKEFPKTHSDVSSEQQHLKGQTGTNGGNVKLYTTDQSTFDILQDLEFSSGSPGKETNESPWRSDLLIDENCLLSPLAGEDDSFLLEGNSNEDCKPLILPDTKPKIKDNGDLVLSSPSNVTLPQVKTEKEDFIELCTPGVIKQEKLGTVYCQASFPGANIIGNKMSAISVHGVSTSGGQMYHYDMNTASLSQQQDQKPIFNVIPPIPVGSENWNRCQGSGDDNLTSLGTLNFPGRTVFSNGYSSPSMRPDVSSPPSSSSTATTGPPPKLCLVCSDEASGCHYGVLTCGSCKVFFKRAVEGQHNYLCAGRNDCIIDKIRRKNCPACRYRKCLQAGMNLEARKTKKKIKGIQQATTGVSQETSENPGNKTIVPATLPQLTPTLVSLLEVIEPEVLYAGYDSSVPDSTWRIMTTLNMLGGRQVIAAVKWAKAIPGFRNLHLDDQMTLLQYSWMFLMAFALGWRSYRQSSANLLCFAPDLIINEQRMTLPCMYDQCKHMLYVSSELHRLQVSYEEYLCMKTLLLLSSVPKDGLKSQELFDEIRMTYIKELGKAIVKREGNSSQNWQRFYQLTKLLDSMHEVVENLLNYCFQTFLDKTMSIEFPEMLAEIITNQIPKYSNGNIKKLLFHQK

Structure (SMILES)	Potency [1]	Potency [2]	activation [3]	Potency [4]	Potency [5]	activation [6]	Potency [7]	activation [8]	outcome [9]
O=C=NCCCCCCN=C=O	inactive	inactive	0.731% (inactive)	–	–	–	–	–	–
O=c1n(CCO)c(=O)n(CCO)c(=O)n1CCO	inactive	inactive	–	inactive	30.6 µM (active)	–	–	–	–
CO[Si](OC)(OC)c1ccccc1	inactive	inactive	–	–	–	-5.49% (inactive)	inactive	–	–
CC(=O)CC(=O)Nc1ccc(C)cc1C	–	–	0.179% (inactive)	inactive	inactive	7.78% (inactive)	inactive	7% (inactive)	inactive
CCCCCCc1ccc(N)cc1	inactive	inactive	0.791% (inactive)	inactive	–	-7.39% (inactive)	inactive	-4.5% (inactive)	inactive
O=C(Cl)c1ccc(C(=O)Cl)cc1	inactive	inactive	–	–	–	–	inactive	–	–
CC1(C)[C@@H]([C@@H](Br)C(Br)(Br)Br)[C@H]1C(=O)O[C@H](C#N)c1cccc(Oc2ccccc2)c1	–	–	–	–	21.7 µM (active)	-6.04% (inactive)	–	–	–
CCCCOCC(C)O (configuration not stated)	–	–	0.734% (inactive) and -0.5% (inactive)	–	–	-3.25% (inactive)	inactive	–	–
C[Si]1(C)O[Si](C)(C)O[Si](C)(C)O1	inactive	inactive	-0.149% (inactive)	inactive	–	–	–	-4.74% (inactive)	inactive
C=C(C)C(=O)OCCCCCCCCCCCC	inactive	inactive	-0.811% (inactive)	–	–	-1.63% (inactive)	–	–	–
COC(=O)C1CCC(C(=O)OC)CC1 (configuration not stated)	–	inactive	-2.67% (inactive)	inactive	inactive	–	–	–	–
COC(=O)C(C)Oc1ccc(Oc2ncc(C(F)(F)F)cc2Cl)cc1 (configuration not stated)	inactive	inactive	–	–	inactive	–	–	–	–
COCCO	inactive	inactive	–	–	–	2.41% (inactive) and 1.59% (inactive)	inactive	–	–
CC(C)(C)c1cc(C(C)(C)C)c(O)c(C(C)(C)C)c1	inactive	–	–	–	–	22.2% (inactive)	inactive	–	–
CC1(C)C(=O)N(Br)C(=O)N1Br	inactive	inactive	–	inactive	–	5.17% (inactive)	inactive	-9.37% (inactive)	inactive
O=S(=O)(O)c1ccc(N=Nc2cc(S(=O)(=O)O)c3ccccc3c2O)c2ccccc12	inactive	inactive	0.356% (inactive)	inactive	–	-5.27% (inactive)	inactive	–	inactive
